In PubChem BioAssay (NCI) one finds growth data, which are given here for 13 compounds.

The structures appear in SMILES notation. The panel holds about 83,000 compounds, 20% with a hit somewhere; the sample as a whole holds those more often.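 Treatment: one concentration, 48 hours, 96-well format. Scoring: percent growth, with anything below 10 considered active.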 Unmarked numbers belong to inactive results. Activity calls are given as the source filed them.

Among the test systems are NCI-H23 lung; NCI-H226 lung; NCI-H322M lung; HOP-62 NSCLC; NCI-H460 lung; HOP-92 NSCLC; NCI-H522 lung; A549/ATCC NSCLC; 786-0 renal; COLO 205 colon.
What all share (test): NCI-60 one-dose screen, 48 h (100 = growth as untreated, 0 = no growth, -100 = all killed)
What all share (conditions): 10 µM unless noted

For `Cc1nc2c(=O)nc3s/c(=C\c4ccco4)c(=O)n3c2nc1C`, the growth was 96.8% in the assay on NCI-H23 lung; 97% with NCI-H226 lung; 93.5% in the assay with NCI-H322M lung; 94.8% with HOP-62 NSCLC; 101% in the assay with NCI-H460 lung; 85.8% in the assay on HOP-92 NSCLC. Also, the growth was 85.1% with NCI-H522 lung, 81.2% in the assay on A549/ATCC NSCLC, 97.1% in the assay on 786-0 renal and 116% in the assay with COLO 205 colon.
As to `CCN1C(=O)N(CC)C2C1NN=c1s/c(=C3\C(=O)N(CCC(C)C)c4ccccc43)c(=O)n12` (stereo not given), the growth in the assay on NCI-H23 lung is 30.8%; with NCI-H226 lung, 56.3%; in the assay with NCI-H322M lung, 52.1%; in the assay with HOP-62 NSCLC it was 38.9%; with NCI-H460 lung, 5.57% (active); in the assay on HOP-92 NSCLC, 40.4%. Further, the growth in the assay with NCI-H522 lung is 1.9% (active); in the assay with A549/ATCC NSCLC, 14.2%; in the assay on 786-0 renal it was 29.1%; with COLO 205 colon, 12.3%.
Take `[2H]C([2H])([2H])Oc1ccc(F)cc1/C=C/C(=O)/C=C(/C=C/c1cc(F)ccc1OC([2H])([2H])[2H])OB(F)F`: the growth in the assay on NCI-H23 lung is 76.6%; with NCI-H226 lung, 109%; in the assay on NCI-H322M lung, 108%; in the assay on HOP-62 NSCLC, 97.8%; in the assay with NCI-H460 lung, 95.5%; in the assay on HOP-92 NSCLC, 99.7%. For the same compound, the growth is 18.9% with NCI-H522 lung, 90.8% with A549/ATCC NSCLC, 86.3% with 786-0 renal and 57.6% with COLO 205 colon.
As to `CC(C)CCN(CCC(C)C)CC(O)c1cc2c(c3ccccc13)CCCC2` (stereo not given), the growth with NCI-H23 lung is 56.6%; with NCI-H226 lung, 70.2%; in the assay on NCI-H322M lung, 81.4%; in the assay on HOP-62 NSCLC, 85.6%; with NCI-H460 lung, 75.3%; in the assay on HOP-92 NSCLC it was 40.2%. Further, the growth was 56.7% in the assay with NCI-H522 lung, 73.3% with A549/ATCC NSCLC, 88.8% in the assay with 786-0 renal and 60.5% in the assay on COLO 205 colon.
As for `CCOC(=O)C(=CNc1cnc(Nc2ccc(N3CCOCC3)cc2)nc1Oc1ccc(OC)cc1)C(=O)OCC`, the growth was 68.4% with NCI-H23 lung; 70.3% with NCI-H226 lung; 39.7% in the assay on NCI-H322M lung; 23.5% with HOP-62 NSCLC; 2.03% (active) with NCI-H460 lung; 30.3% in the assay on HOP-92 NSCLC. For the same compound, the growth in the assay with NCI-H522 lung was 76.3%; in the assay on A549/ATCC NSCLC it was 22.2%; with 786-0 renal, 30.8%; in the assay on COLO 205 colon, 65.9%.
With `N=C(N)c1ccc(-c2ccc(-c3ccccc3)s2)cc1`, the growth with NCI-H23 lung is 85.5%; in the assay with NCI-H226 lung, 103%; with NCI-H322M lung, 49.2%; with HOP-62 NSCLC it was 74.6%; with NCI-H460 lung it was -16.6% (active); in the assay on HOP-92 NSCLC it was 73.2%. Also, the growth in the assay with NCI-H522 lung is -26.5% (active); with A549/ATCC NSCLC, 60.1%; in the assay with 786-0 renal, 78.8%; with COLO 205 colon, -42.9% (active).
For `CC[C@]12C=CCN3CC[C@@]4(c5ccc(OC)cc5N(C)[C@H]4[C@@](O)(C(=O)OC)[C@@H]1OC(=O)CCC[P+](c1ccccc1)(c1ccccc1)c1ccccc1)[C@@H]32`, the growth in the assay on NCI-H23 lung is -8.66% (active); in the assay on NCI-H226 lung, 14%; with NCI-H322M lung, 35.6%; in the assay with HOP-62 NSCLC, 2.56% (active); in the assay on NCI-H460 lung, 6.11% (active); in the assay with HOP-92 NSCLC, -40% (active). For the same compound, the growth is -35.4% (active) in the assay with NCI-H522 lung, 13.4% in the assay with A549/ATCC NSCLC, 20.6% in the assay with 786-0 renal and -87.9% (active) in the assay with COLO 205 colon.
`COc1cc(OC)c2sc(-c3ccc(-n4cncc4-c4cc(OC)c(OC)c(OC)c4)cc3)nc2c1`: the growth in the assay on NCI-H23 lung is 54.5%; with NCI-H226 lung it was 52.7%; with NCI-H322M lung, 86.8%; with HOP-62 NSCLC it was 79.6%; with NCI-H460 lung it was 46.2%; in the assay with HOP-92 NSCLC, 14.8%. Further, the growth with NCI-H522 lung is 43.2%; in the assay with A549/ATCC NSCLC, 50.9%; in the assay on 786-0 renal it was 67.2%; with COLO 205 colon, 44.5%.
As to `Cc1c2cccnc2c(C)c2c1c1cc(CO)ccc1n2C`, the growth was 30.6% in the assay with NCI-H23 lung; -33.4% (active) with NCI-H226 lung; 26.8% with NCI-H322M lung; 30.5% with HOP-62 NSCLC; 0.162% (active) with NCI-H460 lung; 32.9% in the assay on HOP-92 NSCLC. Besides, the growth in the assay on NCI-H522 lung is 30.3%; in the assay on A549/ATCC NSCLC, 20.9%; in the assay on 786-0 renal, 22.6%; in the assay with COLO 205 colon, 19.1%.
Regarding `O=C(CSc1nc(-c2ccccc2)cc(=O)[nH]1)Nc1nc(-c2ccccc2)cs1`, the growth is 84.3% in the assay on NCI-H23 lung; 76.2% with NCI-H226 lung; 93.4% with NCI-H322M lung; 109% in the assay on HOP-62 NSCLC; 106% with NCI-H460 lung; 72.5% with HOP-92 NSCLC. In addition, the growth in the assay on NCI-H522 lung is 74.4%; in the assay with A549/ATCC NSCLC, 95.3%; in the assay with 786-0 renal it was 103%; in the assay with COLO 205 colon it was 115%.
Take `CCC1S/C(=N\N=C(\C)c2cc3cc(Cl)ccc3o2)N(c2ccccc2)C1=O` (stereo not given): the growth is 90.7% in the assay with NCI-H23 lung; 113% with NCI-H226 lung; 82.4% in the assay with NCI-H322M lung; 100% in the assay with HOP-62 NSCLC; 122% with NCI-H460 lung; 71% in the assay on HOP-92 NSCLC. Besides, the growth in the assay on NCI-H522 lung is 160%; in the assay on A549/ATCC NSCLC, 132%; in the assay with 786-0 renal, 85.8%; in the assay with COLO 205 colon, 118%.
With `COc1cc(/C=C/C(=O)/C=C(O)/C=C/c2ccc(OC(=O)C34CC5CC(CC(C5)C3)C4)c(OC)c2)ccc1OC(=O)C12CC3CC(CC(C3)C1)C2`, the growth was 103% with NCI-H23 lung; 93.6% in the assay on NCI-H226 lung; 102% in the assay with NCI-H322M lung; 99.1% in the assay on HOP-62 NSCLC; 108% with NCI-H460 lung; 110% in the assay with HOP-92 NSCLC. Moreover, the growth was 94.8% with NCI-H522 lung, 103% with A549/ATCC NSCLC, 105% with 786-0 renal and 112% in the assay on COLO 205 colon.
Turning to `CCn1cc(CNc2ccc(C(=O)Nc3cc4cc(OC)c(OC)cc4c(C)n3)cc2)cn1`, the growth in the assay with NCI-H23 lung was 43.3%; in the assay with NCI-H226 lung it was 48.7%; in the assay on NCI-H322M lung it was 103%; in the assay on HOP-62 NSCLC, 39.6%; in the assay with NCI-H460 lung it was 86.7%; with HOP-92 NSCLC, 59.5%. Also, the growth is 9.72% (active) with NCI-H522 lung, 48.1% in the assay with A549/ATCC NSCLC, 70.4% in the assay on 786-0 renal and 42.1% with COLO 205 colon.
